Article PMC5540273 (PLoS ONE, 2017)
Where “and” joins values, the source holds several entries; their conditions need not be identical. Equal values may be shown once. Read-outs that look alike come from different tables or passages of the source.

Experiments:
MKNK1 = conditions: concentration: 1 μM, replicates: in singlicate; n = 1
MKNK2 = conditions: n = 1
MLCK = tested on: T1, MLCK; conditions: n = 1
T1 construct: gene MYLK3

MLK1 = tested on: T2, MLK1; conditions: concentration: 1 μM, replicates: in singlicate; n = 1
T2 construct: gene MAP3K9

MLK2 = conditions: concentration: 1 μM, replicates: in singlicate; n = 1
MLK3 = conditions: n = 1
MRCKA = conditions: n = 1
MRCKB = tested on: T3, MRCKB; conditions: n = 1
T3 construct: gene CDC42BPB

MST1R = conditions: n = 1
MST1 = tested on: T4, MST1; conditions: n = 1
T4 construct: gene STK4

[1] = concentration: 1 μM, replicates: in singlicate
[2] = concentration: 1 μM,replicates: in singlicate, 1 µM
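Note: KINOMEscan kinase panel screen.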

SMILES | %Inh (MKNK1) [%] | %Inh (MKNK2; [1]) [%] | %Inh (MLCK; [1]) [%] | %Inh (MLK1) [%] | %Inh (MLK2) [%] | %Inh (MLK3; [1]) [%] | %Inh (MRCKA; [1]) [%] | %Inh (MRCKB; [1]) [%] | %Inh (MST1R; [1]) [%] | %Inh (MST1; [1]) [%] | %Inh (MKNK2; [2]) | %Inh (MLCK; [2]) | %Inh (MLK3; [2]) | %Inh (MRCKA; [2]) | %Inh (MRCKB; [2]) | %Inh (MST1R; [2]) | %Inh (MST1; [2])
O=C1NC(=O)C(N2CCc3ccccc32)=C1c1ccccc1Cl [SB-373598] | 7 | 0 | 18 | 14 | 50 | 46 | 0 | 5 | 7 | 87 | – | – | – | – | – | – | –
COc1ccccc1-c1ccc2c(NC(=O)C3CC3)n[nH]c2n1 [SB-711239] | 0 | 0 | 14 | 8 | 8 | 8 | 0 | 0 | 16 | 0 | – | – | – | – | – | – | –
Cc1c(Cn2ccn3c(=O)cc(N4CCOCC4)nc23)cccc1C(F)(F)F [GSK2289044] | 0 | 0 | 7 | 0 | 0 | 3 | 0 | 0 | 27 | 1 | – | – | – | – | – | – | –
Clc1cc(Cl)cc(Nc2ccnc(Nc3cc(Cl)cc(Cl)c3)n2)c1 [GSK175726] | 5 | 0 | 0 | 0 | 0 | 10 | 9 | 6 | 14 | 0 | – | – | – | – | – | – | –
O=C(Nc1ccccc1)Nc1cccc(Oc2ccc3nccn3n2)c1 | 10 | 0 | 7 | 0 | 9 | 0 | 1 | 4 | 0 | 0 | – | – | – | – | – | – | –
COC(=O)c1c(-c2ccccc2)c2cc(C(=O)O)ccc2c(=O)n1Cc1ccccc1 | 0 | 0 | 0 | 41 | 14 | 0 | 0 | 0 | 19 | 0 | – | – | – | – | – | – | –
COc1cc(Nc2nccc(N3CCC(NC(=O)Nc4cc(C)ccc4C)C3)n2)cc(OC)c1OC (stereo not drawn) [GSK1379762] | 9 | 37 | 0 | 25 | 4 | 23 | 0 | 0 | 52 | 13 | – | – | – | – | – | – | –
Cl.c1ccc(-c2n[nH]cc2-c2ccnc(-c3ccc(CN4CCOCC4)cc3)c2)nc1 [GW776245] | 1 | 0 | 0 | 13 | 25 | 10 | 29 | 0 | 0 | 21 | – | – | – | – | – | – | –
O=C(Nc1n[nH]c2nc(-c3nccs3)c(Br)cc12)C1CC1 [SB-742251] | 59 | 51 | 48 | 0 | 0 | 0 | 3 | 0 | 18 | 3 | – | – | – | – | – | – | –
CN(C)CCN(C)C(=O)c1cc(-c2ccncc2)c(-c2ccc(Cl)c(O)c2)o1.Cl.Cl [SB-710397] | 2 | 1 | 12 | 0 | 0 | 0 | 17 | 2 | 42 | 0 | – | – | – | – | – | – | –
Cc1cccc(-c2nc(Nc3ccncc3)c3ccccc3n2)n1 [GW855857] | 0 | 0 | 0 | 11 | 7 | 6 | 47 | 63 | 0 | 0 | – | – | – | – | – | – | –
O=C(Nc1ccc2c(c1)OCO2)NC1CCN(c2ccnc(Nc3ccc(F)cc3)n2)C1 (stereo not drawn) [GSK1379724] | 0 | 3 | 0 | 0 | 0 | 2 | 2 | 16 | 35 | 0 | – | – | – | – | – | – | –
CC1=C(C(=O)Nc2cc3cn[nH]c3cc2F)C(c2ccc(C(F)(F)F)cc2)CC(=O)N1 (stereo not drawn) [GSK429286] | 0 | 19 | 17 | 0 | 0 | 0 | 1 | 23 | 36 | 0 | – | – | – | – | – | – | –
Nc1ncnc2[nH]c(-c3ccccc3)nc12 [AH5015] | 0 | 39 | 0 | 11 | 5 | 4 | 0 | 0 | 3 | 100 | – | – | – | – | – | – | –
O=C(Nc1n[nH]c2cc(-c3cccc(F)c3F)ccc12)C1CC1 [SB-733894] | 0 | 20 | 18 | 0 | 0 | 4 | 6 | 17 | 6 | 0 | – | – | – | – | – | – | –
Cc1c(O)cccc1Nc1ccnc2ccc(C(F)(F)F)cc12.Cl [GW466413] | 0 | 1 | 1 | 0 | 0 | 4 | 0 | 0 | 0 | 0 | – | – | – | – | – | – | –
Cc1cccc(-c2nc(-c3ccc(S(C)(=O)=O)cc3)sc2-c2ccnc(NCCc3ccccc3)c2)c1 | 3 | 0 | 0 | 0 | 2 | 0 | 6 | 0 | 28 | 0 | – | – | – | – | – | – | –
C[C@@H]1CCCCN1c1cc(-c2ccc3c(N)n[nH]c3c2)nc(N)n1 [GSK2258759] | 0 | 5 | 0 | 0 | 0 | 0 | 6 | 0 | 28 | 0 | – | – | – | – | – | – | –

SMILES | %Inh (MKNK1) [%] | %Inh (MKNK2; [1]) [%] | %Inh (MLCK; [1]) [%] | %Inh (MLK1) [%] | %Inh (MLK2) [%] | %Inh (MLK3; [1]) [%] | %Inh (MRCKA; [1]) [%] | %Inh (MRCKB; [1]) [%] | %Inh (MST1R; [1]) [%] | %Inh (MST1; [1]) [%] | %Inh (MKNK2; [2]) | %Inh (MLCK; [2]) | %Inh (MLK3; [2]) | %Inh (MRCKA; [2]) | %Inh (MRCKB; [2]) | %Inh (MST1R; [2]) | %Inh (MST1; [2])
Cc1cccc(-c2nc(Nc3ccc4[nH]ncc4c3)c3ccccc3n2)n1 [GW857175] | 0 | 0 | 0 | 2 | 22 | 7 | 0 | 72 | 0 | 0 | – | – | – | – | – | – | –
CCn1c(-c2ccccn2)nc2cnccc21 [SB-736398] | 26 | 24 | 0 | 12 | 0 | 7 | 14 | 0 | 47 | 29 | – | – | – | – | – | – | –
Cc1cc(NCC(c2ccccc2)c2ccccc2)nc(NCc2ccc(C(F)(F)F)cc2)n1 [GW497681] | 0 | 0 | 3 | 0 | 0 | 0 | 3 | 0 | 10 | 0 | – | – | – | – | – | – | –
Cc1cccc(-c2nc(C)cc(Nc3ccncc3)n2)n1 [GSK257997] | 0 | 0 | 0 | 0 | 0 | 39 | 34 | 81 | 35 | 8 | – | – | – | – | – | – | –
Cl.NC(=O)c1cccc(Nc2nccc(Nc3ccc(Oc4cccc(Cl)c4)c(Cl)c3)n2)c1 [GW659008] | 8 | 4 | 0 | 0 | 33 | 0 | 26 | 0 | 0 | 15 | – | – | – | – | – | – | –
CC(C)(C)c1ccc(C(=O)Nc2cn3cc(Cl)ccc3n2)cc1 | 0 | 0 | 54 | 0 | 8 | 0 | 0 | 0 | 5 | 0 | – | – | – | – | – | – | –
COc1cccc(NC(=O)NC2CCN(c3ccnc(Nc4ccc(F)cc4)n3)C2)c1 (stereo not drawn) [GSK1379721] | 23 | 0 | 0 | 0 | 0 | 0 | 6 | 0 | 28 | 0 | – | – | – | – | – | – | –
COC(=O)c1c(-c2ccccc2)c2cc(OC)ccc2c(=O)n1Cc1ccccc1 | 5 | 0 | 3 | 0 | 9 | 0 | 0 | 0 | 38 | 15 | – | – | – | – | – | – | –
CSc1nn2c(=O)cc(N3CCOCC3)nc2n1Cc1cccc(C(F)(F)F)c1C [GSK2363608] | 0 | – | – | 0 | 0 | – | – | – | – | – | 11% and 6% | 0% and 11% | 17% and 0% | 23% and 17% | 0% and 5% | 35% and 48% | 11% and 0%
COc1cccc(-c2cc(-c3c[nH]nc3-c3ccccn3)ccn2)c1 [GW680338] | 6 | 0 | 8 | 0 | 43 | 9 | 16 | 0 | 35 | 4 | – | – | – | – | – | – | –
CS(=O)(=O)c1ccc(-c2nc3n(c2-c2ccncc2)CCC3)cc1 [SKF-105942] | 9 | 6 | 0 | 0 | 0 | 1 | 14 | 2 | 19 | 0 | – | – | – | – | – | – | –
Cc1ccc(-c2cc(-c3c[nH]nc3-c3ccccn3)ccn2)cc1 [GW684088] | 0 | 1 | 0 | 0 | 0 | 15 | 2 | 0 | 13 | 0 | – | – | – | – | – | – | –
COc1ccc(CNC(=O)NC2CCN(c3ccnc(Nc4cc(OC)c(OC)c(OC)c4)n3)C2)cc1 (stereo not drawn) [GSK1379748] | 8 | 30 | 0 | 0 | 21 | 23 | 34 | 0 | 29 | 0 | – | – | – | – | – | – | –
Cn1ccc2ncnc(Oc3ccc(Nc4nc5ccccc5[nH]4)cc3)c21 | 0 | 0 | 0 | 0 | 20 | 0 | 0 | 0 | 18 | 8 | – | – | – | – | – | – | –
Cc1ccc(NC(=O)Nc2cccc(Cl)c2)cc1-c1ccc(C(=O)Nc2ccncc2)cc1 [GSK1398468] | 6 | 4 | 0 | 0 | 0 | 0 | 19 | 0 | 34 | 1 | – | – | – | – | – | – | –
COc1ccc(Nc2nccc(NCCNC(=O)Nc3ccccc3F)n2)cc1 [GSK1379901] | 24 | 13 | 0 | 0 | 0 | 25 | 23 | 0 | 16 | 0 | – | – | – | – | – | – | –
CCn1c(-c2cccnc2O)nc2cnccc21 [SB-736715] | 17 | 1 | 0 | 0 | 0 | 0 | 4 | 0 | 0 | 0 | – | – | – | – | – | – | –
COc1cc2nccc(Nc3ccc(NC(=O)c4ccc(C)cc4)c(O)c3)c2cc1OC.Cl [GW440132] | 0 | 5 | 0 | 0 | 0 | 33 | 13 | 8 | 0 | 1 | – | – | – | – | – | – | –
